Source: PubChem BioAssay (EPA / NIEHS)
Results filed as inconclusive are left out. Active and inactive are the calls of the source. The calls were made as follows: active = hit-call score of the fitted dose curve at least 0.9, where 1 is the maximum; inconclusive = response in the unintended direction; inactive = score below 0.9.

Assays:
NCBI gene 100848466 = test: NVS_NR_bPR: NovaScreen (NVS) Nuclear Receptor Binding Assay for bovine Progextron Receptor (PR) (AID 2283343);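 also: actives lower bound radioligand signal below DMSO meaning displacement of the label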
In short: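 Bovine uterine membrane preparation, cell-free; radioligand competitive displacement measured by scintillation counting 18 hours after dosing. Loss of signal versus DMSO baseline indicates binding; primary HTS single concentration 25 uM in duplicate, actives followed in concentration series.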

[1] = molecular target: bovine Estrogen Receptor (ER), ESR1 (gene 407238) (UniProt P49884); test: NVS_NR_bER: NovaScreen (NVS) Nuclear Receptor Binding Assay for bovine Estrogen Receptor (ER) (AID 2283345);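 also: actives lower the bound radioligand count which means they displace the ER ligand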
bovine Estrogen Receptor (ER), ESR1 (gene 407238), sequence (P49884 whole entry, looked up): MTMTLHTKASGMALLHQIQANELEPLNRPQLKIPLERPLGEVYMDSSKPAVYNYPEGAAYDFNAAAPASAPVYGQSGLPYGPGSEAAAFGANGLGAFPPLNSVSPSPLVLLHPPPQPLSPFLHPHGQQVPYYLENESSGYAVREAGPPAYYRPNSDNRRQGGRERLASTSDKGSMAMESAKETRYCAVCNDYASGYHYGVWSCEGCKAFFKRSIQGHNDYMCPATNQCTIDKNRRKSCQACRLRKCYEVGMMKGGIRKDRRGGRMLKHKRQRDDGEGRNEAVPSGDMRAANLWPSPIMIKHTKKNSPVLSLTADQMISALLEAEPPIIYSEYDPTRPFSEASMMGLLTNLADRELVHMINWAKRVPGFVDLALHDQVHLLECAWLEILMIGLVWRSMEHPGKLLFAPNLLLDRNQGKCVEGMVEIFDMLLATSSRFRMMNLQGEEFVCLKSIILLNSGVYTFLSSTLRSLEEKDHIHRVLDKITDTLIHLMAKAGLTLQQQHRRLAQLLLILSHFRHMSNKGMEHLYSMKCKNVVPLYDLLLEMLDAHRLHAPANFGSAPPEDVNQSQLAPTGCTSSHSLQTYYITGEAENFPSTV
In short: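 Bovine uterine membranes; tritiated or iodinated radioligand; competitive displacement; 18 h; scintillation read; DMSO negative control; 25 uM duplicates, then concentration series for actives.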

[2] = molecular target: Estrogen receptor (Homo sapiens) (UniProt P03372); test: NVS_NR_hER: NovaScreen (NVS) Nuclear Receptor Binding Assay for human Estrogen Receptor (ER) (AID 2283348)
Estrogen receptor (Homo sapiens), sequence (P03372 whole entry, looked up, the tested form may be a part): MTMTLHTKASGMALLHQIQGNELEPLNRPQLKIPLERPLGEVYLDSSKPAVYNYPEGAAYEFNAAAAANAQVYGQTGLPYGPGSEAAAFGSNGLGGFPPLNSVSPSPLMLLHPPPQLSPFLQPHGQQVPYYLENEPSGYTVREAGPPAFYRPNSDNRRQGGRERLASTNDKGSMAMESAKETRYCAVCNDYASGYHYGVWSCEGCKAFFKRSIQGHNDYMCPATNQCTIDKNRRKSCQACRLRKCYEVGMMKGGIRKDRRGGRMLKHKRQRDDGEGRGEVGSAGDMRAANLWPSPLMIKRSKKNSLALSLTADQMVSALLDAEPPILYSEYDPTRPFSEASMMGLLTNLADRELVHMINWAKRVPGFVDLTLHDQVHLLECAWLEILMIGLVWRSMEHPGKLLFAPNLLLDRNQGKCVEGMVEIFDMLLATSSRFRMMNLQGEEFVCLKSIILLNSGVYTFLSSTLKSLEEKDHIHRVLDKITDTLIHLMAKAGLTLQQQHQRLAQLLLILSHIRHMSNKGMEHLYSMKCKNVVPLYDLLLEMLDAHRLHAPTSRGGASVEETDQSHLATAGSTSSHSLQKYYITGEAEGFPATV
In short: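 Cell-free radioligand binding with protein extracted from MCF7 cells; scintillation counting 18 hours after dosing. Loss of signal versus DMSO baseline read as displacement; primary single-concentration screen at 25 uM in duplicate, actives retested in concentration series.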

[3] = molecular target: Estrogen receptor (Homo sapiens) (UniProt P03372); test: OT_ER_ERaERa_0480: Odyssey Thera (OT) 8-hour HEK293T Protein-Complementation Assay for Estrogen Receptor-alpha/-alpha Homodimer (AID 2283351);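 also: rise in fluorescence from reassembled reporter fragments on ERα LBD homodimer in nucleus or whole cell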
In short: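 Binding reporter in which dimerisation of ERα LBD (aa 310-547) fusions reconstitutes a fluorescent reporter in HEK293T cells. Compounds incubated 8 h; mean fluorescence intensity increase versus DMSO scored.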

[4] = tested on: guinea pig Histamine Receptor (H2), gene 100729734; test: NVS_GPCR_gH2: NovaScreen (NVS) G Protein-Coupled Receptor Assay for guinea pig Histamine Receptor (H2) (AID 2283342)
In short: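 Radioligand displacement on guinea pig striatal membranes, 1 h after dosing, filter-based scintillation counting; loss of signal versus DMSO. Single-point screen at 25 uM in duplicate, then concentration-response up to 50 uM.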

[5] = molecular target: Estrogen receptor (Homo sapiens) + Estrogen receptor beta (Homo sapiens) (UniProt P03372+Q92731); test: OT_ER_ERaERb_0480: Odyssey Thera (OT) 8-hour HEK293T Protein-Complementation Assay for Estrogen Receptor-alpha/-beta Heterodimer (AID 2283352)
Estrogen receptor (Homo sapiens) + Estrogen receptor beta (Homo sapiens), sequence (P03372 whole entry, looked up, the tested form may be a part): as above
Estrogen receptor (Homo sapiens) + Estrogen receptor beta (Homo sapiens), sequence (Q92731 whole entry, looked up, the tested form may be a part): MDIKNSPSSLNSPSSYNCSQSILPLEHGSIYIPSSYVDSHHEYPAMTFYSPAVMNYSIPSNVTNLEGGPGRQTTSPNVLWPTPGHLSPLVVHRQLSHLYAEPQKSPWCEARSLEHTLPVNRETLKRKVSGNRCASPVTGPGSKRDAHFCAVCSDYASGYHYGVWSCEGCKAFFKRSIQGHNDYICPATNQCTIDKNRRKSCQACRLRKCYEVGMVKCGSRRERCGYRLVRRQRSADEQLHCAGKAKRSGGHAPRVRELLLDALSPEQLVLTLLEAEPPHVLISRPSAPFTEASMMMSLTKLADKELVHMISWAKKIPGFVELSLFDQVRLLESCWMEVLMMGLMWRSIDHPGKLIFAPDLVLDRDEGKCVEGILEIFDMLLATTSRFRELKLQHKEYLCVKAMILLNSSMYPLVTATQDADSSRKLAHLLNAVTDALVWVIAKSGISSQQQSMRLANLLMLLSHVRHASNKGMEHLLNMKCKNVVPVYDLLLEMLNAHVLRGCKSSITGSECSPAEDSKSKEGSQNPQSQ
In short: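 Human HEK293T cells were treated for 8 hours and receptor heterodimerisation was detected through reconstitution of a fluorescent reporter split between ER-alpha and ER-beta ligand-binding domains. Activity was analysed as gain of signal against DMSO.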

[6] = molecular target: Bile acid receptor (Homo sapiens) (UniProt Q96RI1); test: NVS_NR_hFXR_Antagonist: NovaScreen (NVS) Nuclear Receptor Binding Assay for human Farnesoid X Receptor Antagonism (FXR) (AID 2283350)
Bile acid receptor (Homo sapiens), sequence (Q96RI1 whole entry, looked up): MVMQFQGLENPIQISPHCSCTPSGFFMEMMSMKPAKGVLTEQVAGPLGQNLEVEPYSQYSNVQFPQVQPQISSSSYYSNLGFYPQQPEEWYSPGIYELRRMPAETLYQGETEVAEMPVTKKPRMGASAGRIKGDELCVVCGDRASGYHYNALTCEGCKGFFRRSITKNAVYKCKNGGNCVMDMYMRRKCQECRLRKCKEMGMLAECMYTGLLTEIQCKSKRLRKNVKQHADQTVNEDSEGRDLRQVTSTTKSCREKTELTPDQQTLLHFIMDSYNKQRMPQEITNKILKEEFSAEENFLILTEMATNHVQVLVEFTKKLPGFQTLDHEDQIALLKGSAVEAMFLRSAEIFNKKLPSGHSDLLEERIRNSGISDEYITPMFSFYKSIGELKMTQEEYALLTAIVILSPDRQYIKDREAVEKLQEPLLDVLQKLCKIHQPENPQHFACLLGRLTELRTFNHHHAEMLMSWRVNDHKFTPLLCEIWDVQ
Description: NVS_NR_hFXR_Antagonist is a biochemical, single-readout assay that uses extracted gene-proteins in a cell-free assay. Measurements were taken 1 hour after chemical dosing in a 384-well plate.NVS_NR_hFXR_Antagonist is one of one assay component(s) measured or calculated from the NVS_NR_hFXR_Antagonist assay. It is designed to make measurements of fluorescent resonance energy transfer, a form of binding reporter, as detected with fluorescent resonance energy transfer signals by Time-Resolved Fluorescence Resonance Energy Transfer (TR-FRET) technology.Data from the assay component NVS_NR_hFXR_Antagonist was analyzed into 1 assay endpoint. This assay endpoint, NVS_NR_hFXR_Antagonist, was analyzed in the positive analysis fitting direction relative to DMSO as the negative control and baseline of activity. Using a type of binding reporter, loss-of-signal activity can be used to understand changes in the binding as they relate to the gene NR1H4. Furthermore, this assay endpoint can be referred to as a primary readout, because the performed assay has only produced 1 assay endpoint. To generalize the intended target to other relatable targets, this assay endpoint is annotated to the nuclear receptor intended target family, where the subfamily is non-steroidal.
Binding assays used specific radioligands (tritiated, iodinated) with non-radioactive competitive displacement ligands in agonist or antagonist protocols (as indicated) and various reference compounds and inhibitors to titrate specific binding to receptors and transporters. Most enzyme assays (CYPs, kinases, phosphatases, proteases, HDACs) used recombinant protein and specific substrates (fluorescence mostly, some colorimetric and radioactive) and inhibitors, followed by a biochemical separation of substrate and product. All assays for the biochemical HTS were initially run in duplicate at a single concentration (10 uM for CYP450 assays and 25 uM for all others). […] Each assay was run with positive and negative controls, and concurrent controls on every plate. The follow-up (secondary) screen tested active chemical-pairs in concentration series, as well as a few additional assays not tested in the primary screen, some selected negative inactives, and several cases re-run in the concentration series for confirmatory purposes.

[7] = molecular target: human Constitutive Androstane Receptor (CAR), NR1I3 (gene 9970) (UniProt Q14994); test: NVS_NR_hCAR_Antagonist: NovaScreen (NVS) Nuclear Receptor Binding Assay for human Constitutive Androstane Receptor Antagonism (CAR) (AID 2283344)
human Constitutive Androstane Receptor (CAR), NR1I3 (gene 9970), sequence (Q14994 whole entry, looked up): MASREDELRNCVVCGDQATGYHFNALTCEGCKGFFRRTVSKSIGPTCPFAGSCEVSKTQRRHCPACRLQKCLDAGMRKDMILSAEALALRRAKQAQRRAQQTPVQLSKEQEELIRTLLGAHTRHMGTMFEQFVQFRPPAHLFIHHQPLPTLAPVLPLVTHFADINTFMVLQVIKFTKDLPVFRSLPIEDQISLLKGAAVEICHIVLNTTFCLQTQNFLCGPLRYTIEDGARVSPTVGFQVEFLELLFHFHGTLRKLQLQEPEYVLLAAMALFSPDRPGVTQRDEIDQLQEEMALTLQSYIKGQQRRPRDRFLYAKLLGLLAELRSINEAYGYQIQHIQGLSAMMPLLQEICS
In short: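 Cell-free TR-FRET binding read 1 h after dosing, antagonist mode; loss of signal versus DMSO baseline. Primary screen in duplicate at a single 25 uM; actives retested in concentration series.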

[8] = molecular target: rat Glycine Receptor, Strychnine-sensitive (GlyRStrySens), Glra1 (gene 25674) (UniProt P07727); test: NVS_LGIC_rGlyRStrySens: NovaScreen (NVS) Ligand-Gated Ion Channel Assay for rat Glycine Receptor, Strychnine-sensitive (GlyRStrySens) (AID 2283341)
rat Glycine Receptor, Strychnine-sensitive (GlyRStrySens), Glra1 (gene 25674), sequence (P07727 whole entry, looked up): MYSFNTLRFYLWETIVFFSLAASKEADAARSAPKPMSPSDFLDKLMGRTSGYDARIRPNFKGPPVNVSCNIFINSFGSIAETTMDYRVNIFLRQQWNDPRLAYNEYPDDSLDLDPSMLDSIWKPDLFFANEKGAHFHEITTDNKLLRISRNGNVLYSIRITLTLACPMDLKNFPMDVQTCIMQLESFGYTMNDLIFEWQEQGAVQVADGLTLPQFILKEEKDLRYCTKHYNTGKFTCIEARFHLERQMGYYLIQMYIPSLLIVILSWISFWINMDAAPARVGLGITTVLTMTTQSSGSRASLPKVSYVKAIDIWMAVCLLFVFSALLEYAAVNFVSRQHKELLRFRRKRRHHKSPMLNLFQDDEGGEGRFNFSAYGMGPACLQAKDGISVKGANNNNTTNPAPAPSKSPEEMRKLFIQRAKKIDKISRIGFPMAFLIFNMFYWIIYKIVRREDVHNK
Description: NVS_LGIC_rGlyRStrySens is a biochemical, single-readout assay that uses extracted gene-proteins from Rat spinal cord membranes in a tissue-based cell-free assay. Measurements were taken 1 hour after chemical dosing in a 48-well plate.NVS_LGIC_rGlyRStrySens is one of one assay component(s) measured or calculated from the NVS_LGIC_rGlyRStrySens assay. It is designed to make measurements of radioligand binding, a form of binding reporter, as detected with scintillation counting signals by Filter-based radiodetection technology.Data from the assay component NVS_LGIC_rGlyRStrySens was analyzed into 1 assay endpoint. This assay endpoint, NVS_LGIC_rGlyRStrySens, was analyzed in the positive analysis fitting direction relative to DMSO as the negative control and baseline of activity. Using a type of binding reporter, loss-of-signal activity can be used to understand changes in the binding as they relate to the gene Glra1. Furthermore, this assay endpoint can be referred to as a primary readout, because the performed assay has only produced 1 assay endpoint. To generalize the intended target to other relatable targets, this assay endpoint is annotated to the ion channel intended target family, where the subfamily is ligand-gated ion channel.
Binding assays used specific radioligands (tritiated, iodinated) with non-radioactive competitive displacement ligands in agonist or antagonist protocols (as indicated) and various reference compounds and inhibitors to titrate specific binding to receptors and transporters. Most enzyme assays (CYPs, kinases, phosphatases, proteases, HDACs) used recombinant protein and specific substrates (fluorescence mostly, some colorimetric and radioactive) and inhibitors, followed by a biochemical separation of substrate and product. All assays for the biochemical HTS were initially run in duplicate at a single concentration (10 uM for CYP450 assays and 25 uM for all others). Assay-chemical combinations meeting a pre-defined threshold (e.g., 30% inhibition and other criteria defined below) were then run in singleton concentration-response format with maximum concentration of 20 uM for CYPs and 50 uM for all others. Each assay was run with positive and negative controls, and concurrent controls on every plate. The follow-up (secondary) screen tested active chemical-pairs in concentration series, as well as a few additional assays not tested in the primary screen, some selected negative inactives, and several cases re-run in the concentration series for confirmatory purposes.

[9] = molecular target: chimpanzee Androgen Receptor (AR), AR (gene 747460) (UniProt O97775); test: NVS_NR_cAR: NovaScreen (NVS) Nuclear Receptor Binding Assay for chimpanzee Androgen Receptor (AR) (AID 2283346);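 also: radioligand displacement from AR measured by scintillation counting in a cell-free assay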
chimpanzee Androgen Receptor (AR), AR (gene 747460), sequence (O97775 whole entry, looked up): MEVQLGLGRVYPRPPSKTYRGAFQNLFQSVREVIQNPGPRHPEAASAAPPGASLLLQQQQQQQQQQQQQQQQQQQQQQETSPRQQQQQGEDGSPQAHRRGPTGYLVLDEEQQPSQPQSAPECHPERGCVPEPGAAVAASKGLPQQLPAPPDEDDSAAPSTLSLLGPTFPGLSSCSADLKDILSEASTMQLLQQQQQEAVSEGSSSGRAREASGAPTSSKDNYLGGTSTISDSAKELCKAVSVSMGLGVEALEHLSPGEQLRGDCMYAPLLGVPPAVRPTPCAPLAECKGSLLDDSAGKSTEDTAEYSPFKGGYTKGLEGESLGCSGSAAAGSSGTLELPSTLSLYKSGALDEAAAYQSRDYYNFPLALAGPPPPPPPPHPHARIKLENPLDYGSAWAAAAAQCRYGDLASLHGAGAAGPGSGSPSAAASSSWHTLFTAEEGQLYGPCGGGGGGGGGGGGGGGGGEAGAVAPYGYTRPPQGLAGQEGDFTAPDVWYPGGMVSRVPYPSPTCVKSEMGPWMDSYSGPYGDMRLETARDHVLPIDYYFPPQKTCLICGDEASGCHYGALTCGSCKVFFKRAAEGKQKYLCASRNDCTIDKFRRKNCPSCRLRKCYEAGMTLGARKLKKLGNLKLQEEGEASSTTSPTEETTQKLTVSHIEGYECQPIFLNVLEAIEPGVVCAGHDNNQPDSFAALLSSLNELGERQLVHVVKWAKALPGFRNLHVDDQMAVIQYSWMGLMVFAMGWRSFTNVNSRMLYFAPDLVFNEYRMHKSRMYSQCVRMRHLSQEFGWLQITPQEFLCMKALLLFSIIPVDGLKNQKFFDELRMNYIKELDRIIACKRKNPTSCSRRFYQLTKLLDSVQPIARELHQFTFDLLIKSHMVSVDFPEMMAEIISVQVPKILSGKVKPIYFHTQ
In short: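 Cell-free radioligand displacement using receptor protein extracted from Sf9/Sf21 cells; bound radioligand measured by scintillation counting 72 hours after chemical dosing. Loss of signal versus DMSO baseline indicates binding; primary screen single-concentration in duplicate at 25 uM, actives followed in concentration series.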

O=C1c2c(O)cccc2Cc2cccc(O)c21
AC50 (NCBI gene 100848466): 42.7 µM (active)

Cc1ccc(-c2cc(C(F)(F)F)nn2-c2ccc(S(N)(=O)=O)cc2)cc1
outcome [1]: inactive | outcome [2]: inactive | outcome [3]: inactive

CN(C)C(=O)NC1(c2ccccc2)CCN(CCC[C@]2(c3ccc(Cl)c(Cl)c3)CCCN(C(=O)c3ccccc3)C2)CC1
AC50 [4]: 0.0164 µM (active) | outcome [3]: inactive | outcome [5]: inactive

CC(=O)O[C@]1(C(C)=O)CC[C@H]2[C@@H]3C=C(Cl)C4=CC(=O)[C@@H]5C[C@@H]5[C@]4(C)[C@H]3CC[C@@]21C
outcome [4]: inactive | AC50 (NCBI gene 100848466): 0.0857 µM (active)

CCCCc1nc2cccnc2n1Cc1ccc(-c2ccccc2-c2nnn[nH]2)cc1
outcome [4]: inactive | outcome [6]: inactive | outcome [3]: inactive

Cc1c(C)c2c(c(C)c1O)CCC(C)(COc1ccc(CC3SC(=O)NC3=O)cc1)O2 (stereo unspecified)
outcome [1]: inactive | outcome [2]: inactive | outcome [3]: inactive

COc1ccc(OC(F)(F)F)cc1CN[C@H]1CCCN[C@H]1c1ccccc1
AC50 [4]: 7.67 µM (active) | outcome [7]: inactive | AC50 [6]: 40.2 µM (active) | outcome [5]: inactive

CCc1nc(N)nc(N)c1-c1ccc(Cl)cc1
AC50 [8]: 2.7 µM (active) | AC50 [4]: 2.94 µM (active) | outcome [3]: inactive | outcome [5]: inactive

CCCCC(CC)CO (stereo unspecified)
outcome [8]: inactive

Cc1cc(Cc2ccc(N)c(C)c2)ccc1N
outcome [1]: inactive | AC50 [9]: 25 µM (active)

CSc1ccc(Oc2ccc(S(N)(=O)=O)cc2CN(C)C)cc1C
outcome [8]: inactive | AC50 [4]: 11.7 µM (active) | outcome [2]: inactive | outcome [3]: inactive | outcome [5]: inactive

CCCCCCCCCC[N+](C)(C)[O-]
outcome [4]: inactive | outcome [3]: inactive | outcome [5]: inactive

O=C(N[C@@H](c1ccccc1)[C@@H]1CCCCN1)c1cccc(C(F)(F)F)c1Cl
AC50 [7]: 25 µM (active) | outcome [3]: inactive
